PubChem BioAssay (EPA / NIEHS)
Results filed as inconclusive are left out. Calls of active or inactive are those of the source. The calls were made as follows: active = hit-call score of the fitted dose curve at least 0.9, where 1 is the maximum; inconclusive = response in the unintended direction; inactive = score below 0.9.

molecular target: human Thyroid Receptor alpha (THRa1), THRA (gene 7067) (UniProt P10827); assay: ATG_THRa1_TRANS: Attagene TRANS-FACTORIAL HepG2 Assay for human Thyroid Receptor alpha (THRa1) (AID 2283014)
Description: ATG_TRANS is a cell-based, multiplexed-readout assay that uses HepG2, a human liver cell line, with measurements taken at 24 hours after chemical dosing in a 24-well plate.ATG_THRa1_TRANS is one of 30 assay component(s) measured or calculated from the ATG_TRANS assay. It is designed to make measurements of mRNA induction, a form of inducible reporter, as detected with fluorescence intensity signals by Reverse transcription polymerase chain reaction (RT-PCR) and Capillary electrophoresis technology.Data from the assay component ATG_THRa1_TRANS was analyzed into 1 assay endpoint. This assay endpoint, ATG_THRa1_TRANS, was analyzed in the positive analysis fitting direction relative to DMSO as the negative control and baseline of activity. Using a type of inducible reporter, measures of mRNA for gain-of-signal activity can be used to understand the reporter gene at the transcription factor-level as they relate to the gene THRA. Furthermore, this assay endpoint can be referred to as a primary readout, because this assay has produced multiple assay endpoints where this one serves a reporter gene function. To generalize the intended target to other relatable targets, this assay endpoint is annotated to the nuclear receptor intended target family, where the subfamily is non-steroidal.
Human liver HepG2 cells are transiently transfected with multiple reporter transcription units (MRTUs) in 6-well plates using FuGene 6 reagent (Roche; 3 ml FuGene/1 mg DNA). The MRTU constructs are regulated by a cis-regulating element (promoter). […] A major difference between the CIS and TRANS system is that in CIS activities of endogenous TFs are measured, whereas the TRANS assay evaluates changes in activities of exogenous, chimeric NR-Gal4 proteins. […] At the end of 24 hour incubation, total RNA was isolated using TriZol reagent (Invitrogen). The isolated RNA is then reverse-transcribed using oligo(dT) primer and Mo-MLV reverse transcriptase (Invitrogen) with DNAse I (Ambion) treatment for 30 min. The one-tenth of the produced cDNA was amplified by PCR using Taq DNA polymerase (Invitrogen) and two reporter sequence-specific primers. The PCR products were fluorescently labeled by primer extension with 6-arboxyfluorescein (6-FAM) 5'-labeled reporter sequence-specific primer (2 min at 95 C, 20 s at 68 C and 10 min at 72 C) and these products were digested with 5U of HpaI (New England Biolabs) for 2h at 37 C. The fragments were purified using Qiaquick PCR columns (Qiagen), analyzed on an ABI 3130xL genetic analyzer (Applied Biosystems) with peak positions identified by using a set of X-rhodamine (ROX)-labeled MapMarker1000 molecular weight standards (BioVentures). The raw capillary electrophoresis data was processed using Attagraph software (Attagene).

Sequence of human Thyroid Receptor alpha (THRa1), THRA (gene 7067) (P10827 whole entry, looked up): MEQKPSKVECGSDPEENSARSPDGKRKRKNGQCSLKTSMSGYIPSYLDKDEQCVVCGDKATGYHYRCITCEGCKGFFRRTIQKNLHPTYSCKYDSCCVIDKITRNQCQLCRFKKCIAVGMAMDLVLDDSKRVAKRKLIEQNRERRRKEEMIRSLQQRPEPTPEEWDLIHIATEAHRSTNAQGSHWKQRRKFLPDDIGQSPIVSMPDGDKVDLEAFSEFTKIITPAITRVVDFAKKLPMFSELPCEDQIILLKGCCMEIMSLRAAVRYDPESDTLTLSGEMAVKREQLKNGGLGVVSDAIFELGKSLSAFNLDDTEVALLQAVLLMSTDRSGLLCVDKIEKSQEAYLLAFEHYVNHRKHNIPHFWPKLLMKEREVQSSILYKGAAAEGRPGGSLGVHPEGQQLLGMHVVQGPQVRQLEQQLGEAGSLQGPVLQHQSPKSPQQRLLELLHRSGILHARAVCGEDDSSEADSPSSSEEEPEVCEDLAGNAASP

Compound | outcome | AC50
OCc1cccc(Oc2ccccc2)c1 | inactive | –
CCOC(=O)c1ccc(N)cc1 | inactive | –
C[C@H]1C[C@@H](O)CC(C)(C)C1 | inactive | –
CC(=O)Nc1ccc(C(=O)CCl)cc1 | inactive | –
COc1ccc(CCC(C)=O)cc1 | inactive | –
C=CC(=C)CCCC(C)(C)OC(C)=O | inactive | –
CCC(C)c1cc([N+](=O)[O-])cc([N+](=O)[O-])c1OC(=O)OC(C)C (stereo not given) | inactive | –
CC(C)CC(C)CC(O)CC(C)C (stereo not given) | inactive | –
CCCCCCCCN1CCCC1=O | inactive | –
COC(=O)C=C(C)CCC=C(C)C | inactive | –
CCC(Cl)C(Cl)C(Cl)CC(Cl)C(Cl)C(C)Cl (stereo not given) | inactive | –
Clc1cc(Cl)c(-c2c(Cl)c(Cl)cc(Cl)c2Cl)cc1Cl | inactive | –
CCCOC(=O)c1c(Cl)c(Cl)c(Cl)c(Cl)c1C(=O)OCCC | inactive | –
CCCCN(CCCC)C(=O)N(CCCC)CCCC | inactive | –
CCN(CCN)c1cccc(C)c1 | inactive | –
CCCCCCCCCCCCCC(=O)OCC(O)CO (stereo not given) | inactive | –
CC(O)C1CCCCC1 (stereo not given) | inactive | –
COc1cc([C@@H]2c3cc4c(cc3[C@@H](O[C@@H]3O[C@@H]5CO[C@@H](C)O[C@H]5[C@H](O)[C@H]3O)[C@H]3COC(=O)[C@H]23)OCO4)cc(OC)c1O | inactive | –
CC1(C)C(=O)N(Cl)C(=O)N1Br | inactive | –
CCOc1ccccc1O | inactive | –

Compound | outcome | AC50
Cc1cc(=O)oc2cc(N(C)C)ccc12 | inactive | –
CC1=NN(c2ccc(S(=O)(=O)O)cc2)C(=O)C1 | inactive | –
CCN(CC)C(=O)N(CC)CC | inactive | –
C[N+](C)(C)CCCCCC[N+](C)(C)C | inactive | –
CC/C=C\CC/C=C/CO | inactive | –
Nc1ccc(N)c2c1C(=O)c1ccccc1C2=O | inactive | –
O=C1OC[C@H](Cc2cccc(O)c2)[C@H]1Cc1cccc(O)c1 | inactive | –
Nc1ccccc1[N+](=O)[O-] | inactive | –
O=[N+]([O-])c1ccc(O)cc1C(F)(F)F | inactive | –
O=C(O)c1ccc(O)cc1 | inactive | –
CCCCC1CCC(O)CC1 (stereo not given) | inactive | –
CCOc1ccc(N=Nc2ccc(C=Cc3ccc(N=Nc4ccc(OCC)cc4)cc3S(=O)(=O)O)c(S(=O)(=O)O)c2)cc1 | inactive | –
Nc1ccc2cc(S(=O)(=O)O)cc(O)c2c1N=Nc1ccccc1C(F)(F)F | inactive | –
O=C1c2ccccc2C(=O)c2c(O)ccc(O)c21 | inactive | –
O=Cc1ccccc1S(=O)(=O)O | inactive | –
CCOC(=O)[C@@H](C)Oc1ccc(Oc2nc3ccc(Cl)cc3o2)cc1 | inactive | –
O=C(CC(=O)c1ccccc1)c1ccccc1 | – | 58.5 µM (active)
CCCCCCCCCCCCN1CCCCCC1=O | inactive | –
COC(=O)c1ccc([N+](=O)[O-])cc1 | inactive | –
C=C(C#N)C(=O)OCC | inactive | –
